# From PubChem BioAssay (Tox21)
# Inconclusive results are not listed. Where a call stands in place of a potency, no number is given. Calls of active or inactive are those of the source. Calls come from the whole dose curve.
# Test: qHTS assay to identify small molecule agonists or antagonists of the thyroid stimulating hormone receptor (TSHR) signaling pathway - wild type cell line counter screen (AID 1259384)
# Conditions: HEK293 wild type, cAMP HTRF counter-screen; series mostly up to 92.4 µM; cAMP activity change: at the top concentration
# Excerpt: U.S. Tox21 Program National Center for Advancing Translational Sciences [NCATS] NIH Chemical Genomics Center [NCGC] U.S. Environmental Protection Agency [EPA] National Institutes of Environmental Health Sciences [NIEHS] National Toxicology Program [NTP] U.S. Food and Drug Administration [FDA] Tox21 Assay Overview: TSHR is the receptor for thyrotropin (thyroid stimulating hormone or TSH), a member of the glycoprotein hormone family. TSH is released by the anterior pituitary gland and is the main regulator of thyroid gland growth and development. Upon binding circulating thyrotropin, a G-protein signal cascade activates adenylyl cyclase and […] cAMP concentration is increased. cAMP is a key second messenger involved extensively in cellular signal transduction pathways associated with the majority of G-protein coupled receptors (GPCRs). The activation of these GPCRs by neurotransmitters, lipids, nucleotides, peptides and hormones results in the activation or the inhibition of plasma membrane-bound adenylate cyclase through heterotrimeric G-proteins. A cell-based TSHR-Hek293 assay can be used to identify TSHR agonists. To eliminate the false positive compounds identified from screening a cell-based TSHR-Hek293 cell line, cAMP assay in a wild type Hek293 cells was used as a counter screening.
# Tox21 Assay Protocol Summary: Hek293 cells (wild type) were dispensed at 800 cells/4 uL/well in 1536-well white plates using a Multidrop dispenser. After the assay plates were incubated at a 37 C/5% CO2 incubator for 18 hrs, 23 nL of compounds dissolved in DMSO, positive controls or DMSO only was transferred to the assay plate by a pin tool, followed by 1 ul medium containing Ro20-1724. After 30 min of incubation at room temperature, 2.5 ul/well of cAMP-d2 and 2.5 ul/well of anti-cAMP-cryptate were added respectively into the assay plates using a Flying Reagent Dispenser. The plates were incubated at room temperature for 1 hr. The fluorescence intensity in the plates was measured using an Envision plate reader. Each test compound was measured at 15 concentrations and in triplicates.
SMILES,Potency,cAMP activity change
CCCCSP(=O)(SCCCC)SCCCC,inactive,
CCOP(=O)(OCC)OCC,inactive,
CCOC(=O)c1ccccc1N,inactive,
CC(C)(O)C(=O)Nc1ccc([N+](=O)[O-])c(C(F)(F)F)c1,inactive,
O=NN(c1ccccc1)c1ccccc1,inactive,
N#Cc1nn(-c2c(Cl)cc(C(F)(F)F)cc2Cl)c(N)c1S(=O)C(F)(F)F (stereo not given),inactive,
CCOP(=S)(OCC)SCSC(C)(C)C,inactive,
CN(C)c1nc(=O)n(C2CCCCC2)c(=O)n1C,inactive,
COC(=O)Nc1nc2ccccc2[nH]1,inactive,
[CH3][Sn]([Cl])([Cl])[Cl],inactive,
Cc1cccc(N=Nc2ccc(N(C)C)cc2)c1,inactive,
Nc1ncn[nH]1,inactive,
O=C(O)c1nn(Cc2ccc(Cl)cc2Cl)c2ccccc12,inactive,
CC1CC(=O)O1 (stereo not given),inactive,
CNC(=O)Oc1cccc2c1OC(C)(C)C2,inactive,
Clc1cccc(C(Cl)(Cl)Cl)n1,inactive,
ClC(Cl)(Cl)Br,inactive,
N#Cc1cccnc1,inactive,
C=C(C)C#N,inactive,
CCOP(=S)(OCC)OP(=S)(OCC)OCC,inactive,

SMILES,Potency,cAMP activity change
Oc1ccc(Cl)cc1Cc1ccccc1,inactive,
Brc1ccc(Br)cc1,inactive,
CCC(=O)Nc1ccc(Cl)c(Cl)c1,inactive,
CC(O)CN(CC(C)O)CC(C)O (stereo not given),inactive,
Cn1c(-c2ccccc2)cc(-c2ccccc2)[n+]1C,inactive,
CC(C)COC(=O)c1ccccc1C(=O)OCC(C)C,inactive,
Nc1ccc([N+](=O)[O-])cc1N,,-15.9% (inactive)
CCOS(=O)(=O)OCC,inactive,
ClC(Cl)=C(Cl)C(Cl)=C(Cl)Cl,inactive,
Cc1ccc([N+](=O)[O-])cc1,inactive,
CCCCCCCCCCCCCl,inactive,
C=CC(Cl)CCl (stereo not given),inactive,
CNC(=O)CSP(=S)(OC)OC,inactive,
CC(C)=CC1C(C(=O)OCN2C(=O)C3=C(CCCC3)C2=O)C1(C)C (stereo not given),inactive,
COc1ccc(CO)cc1,inactive,
CC(C)(c1ccccc1)c1ccc(O)cc1,inactive,
CCC[CH2][Sn]([Cl])([CH2]CCC)[CH2]CCC,,10% (inactive)
Clc1ccc(C(Cl)(Cl)Cl)cc1,inactive,
O=[N+]([O-])/N=C1\NCCN1Cc1ccc(Cl)nc1,inactive,
CC1(C)C(C(=O)OC(C#N)c2cccc(Oc3ccccc3)c2)C1(C)C (stereo not given),inactive,
